PAFAH2 FP inh = inhibitors of human PAFAH2; 0.99% of 340,000 active; Q99487; recombinant PAFAH2, FP-rhodamine activity probe, fluorescence polarization; inhibition, % at 3.39 µM; AID 492956;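 active = inhibition above the mean over all tested compounds plus 3 SD, cut at about 30% in these data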;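 note: inhibitors block probe labeling of enzyme so polarization drops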
pPAFAH inh = pPAFAH (human) enzyme inhibition. recombinant pPAFAH, FP-rhodamine probe fluorescence polarization. inhibition, % at 3.39 µM. 1.5% of 330,000 active;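 active = inhibition above the mean inhibition across the screen plus 3 SD, cut at about 25% in these data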;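 note: inhibitors block binding of the rhodamine activity-based probe so polarization drops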
PP1 counter = counter-screen for PP5 inhibitors: inhibitors of human PP1-alpha; P62136; purified PP1alpha, OMFP fluorescence; inhibition, % at 6.7 µM; 0.9% of 320,000 active; AID 2235;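 active = inhibition above the mean inhibition of all tested compounds plus 3 SD, computed separately for each screening campaign, cut at about 15% in these data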
Target sequence (P62136 whole entry, looked up): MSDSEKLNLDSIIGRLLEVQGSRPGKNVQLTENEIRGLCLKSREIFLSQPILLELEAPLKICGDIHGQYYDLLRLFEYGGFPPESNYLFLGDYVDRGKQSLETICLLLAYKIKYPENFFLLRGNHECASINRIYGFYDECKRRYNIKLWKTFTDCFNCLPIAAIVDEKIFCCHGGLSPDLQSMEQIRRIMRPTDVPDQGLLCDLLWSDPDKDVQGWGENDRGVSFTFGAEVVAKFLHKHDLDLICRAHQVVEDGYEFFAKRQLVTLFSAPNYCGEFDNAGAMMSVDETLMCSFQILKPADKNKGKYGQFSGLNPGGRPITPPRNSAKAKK
PAFAH1B3 FP inh = PAFAH1B3 (human) inhibition; Q15102; recombinant PAFAH1B3, FP-rhodamine probe, fluorescence polarization; inhibition, % at 3.39 µM; 0.28% of 340,000 active;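 active = inhibition above the screen-wide average of all tested compounds plus 3 SD, cut at about 25% in these data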
Target sequence (Q15102 whole entry, looked up): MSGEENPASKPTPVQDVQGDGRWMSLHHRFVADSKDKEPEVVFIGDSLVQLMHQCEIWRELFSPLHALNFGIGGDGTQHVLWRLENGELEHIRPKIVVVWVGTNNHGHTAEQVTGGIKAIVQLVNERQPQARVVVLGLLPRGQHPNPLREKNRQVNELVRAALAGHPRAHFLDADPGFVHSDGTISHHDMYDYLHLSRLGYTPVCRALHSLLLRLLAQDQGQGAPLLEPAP
PAFAH1B2 FP inh = PAFAH1B2 (human) inhibition. P68402. recombinant PAFAH1B2, FP-rhodamine activity probe, fluorescence polarization. inhibition, % at 3.39 µM. 1.2% of 340,000 active. AID 492953;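 active = inhibition above the mean of all tested compounds plus 3 SD, cut at about 24% in these data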
PP5 inh = blocks human protein phosphatase 5 activity; P53041; purified PP5c, OMFP substrate fluorescence; inhibition, % at 6.7 µM; 0.18% of 320,000 active; AID 1987;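 active = inhibition above the campaign's mean inhibition across all tested compounds plus 3 SD, cut at about 9.5% in these data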
Numbers stand for hits; - = inactive; . = no result shown. Sampled rows, rich in hits. Any-hit rate of the full collection: about 3.4%.

SMILES | PAFAH2 FP inh | pPAFAH inh | PP1 counter | PAFAH1B3 FP inh | PAFAH1B2 FP inh | PP5 inh
O=C(COC(=O)CC1CC2CCC1C2)NC(=O)NCc1ccco1 (configuration not stated) | - | - | - | - | 25 | -
O=C(NCc1cccs1)c1cccc(Nc2nc3ccc(Br)cc3[nH]2)c1 | - | - | - | 32 | 27 | -
CC(=O)N1CCn2c3c(c4cc(C)ccc42)CCCC31 (configuration not stated) | - | - | - | - | - | -
CCOC(=O)C1CCCN(C(=O)COc2ccc(C(=O)c3ccc(F)cc3)cc2)C1 (configuration not stated) | - | - | . | - | - | .
COc1ccc([C@@]2(C(C)C)ON(c3ccccc3C(F)(F)F)C2=O)cc1 | - | - | - | - | - | -
CCOc1ccc(S(=O)(=O)N2CCCCC2)cc1NC(=O)CN1C(=O)NC(C)(c2ccc(C)cc2)C1=O (configuration not stated) | - | 27 | - | - | - | -
NNC(=O)c1ccc(CSc2n[nH]c(=O)[nH]c2=O)cc1 | - | - | 16.0 | - | - | -
O=C(O)c1ccc(Cl)c(S(=O)(=O)N(Cc2ccccc2)c2ccccc2Cl)c1 | - | - | - | - | 28 | -
COCCn1ccc2c(OCC(=O)Nc3cccc(NC(C)=O)c3)cccc2c1=O | - | - | - | - | - | -
O=C(O)c1cccc(S(=O)(=O)N(Cc2ccccc2)c2ccccc2)c1 | - | - | - | - | 26 | -
Cc1ccc2nc(Cl)c(CNCc3ccccc3)cc2c1 | - | - | - | - | - | -
Cc1ccc(NCc2cccc(B(O)O)c2)cc1 | - | . | . | - | - | .
Cc1ccc(CNC(=O)c2ccc3c(=O)c(O)c(-c4ccc(C)cc4)[nH]c3c2)cc1 | - | 27 | - | - | - | -
CCCC(=O)N1CCN(c2ccc(NC(=O)c3cc4ccccc4o3)cc2)CC1 | - | - | - | - | - | -
O=C(CSc1nccn1-c1ccc(Cl)cc1)N1CCCc2ccccc21 | - | - | - | - | 25 | -
O=C1CCCCC1(O)Cc1ccc2c(c1)OCO2 (configuration not stated) | - | . | . | - | - | .
O=C(Cc1ccccc1)NNC(=O)c1ccccc1C(=O)O | - | - | - | - | - | -
COc1cccc(NC(=O)COC(=O)CC2CC3CCC2C3)c1 (configuration not stated) | 78 | 34 | . | - | - | .
O=C(COC(=O)CC1CC2CCC1C2)Nc1cc([N+](=O)[O-])ccc1F (configuration not stated) | 49 | - | - | - | 42 | -
O=C(COC(=O)c1c[nH]c2ccccc12)NC1CCCCC1 | 83 | 28 | - | - | - | -
N#CC(C(=S)Nc1ccccc1)c1nc2ccccc2[nH]1 (configuration not stated) | - | - | - | - | - | -
CC(=O)N(CN1C(=O)c2ccccc2C1=O)c1cccc(C)c1 | - | - | - | - | - | -
CC1(C)C(C=C(Cl)Cl)C1C(=O)Nc1ccc([N+](=O)[O-])cc1 (configuration not stated) | . | - | - | . | . | -
Cc1ccc(CSc2nnc(CNc3ccc(F)cc3)o2)cc1 | - | - | - | - | 26 | -
CCOC(=O)c1cccc(NC(=O)Cn2nc(C)n3cccc3c2=O)c1 | - | - | - | - | - | -
SMILES | PAFAH2 FP inh | pPAFAH inh | PP1 counter | PAFAH1B3 FP inh | PAFAH1B2 FP inh | PP5 inh
COC(=O)c1ccc2cc(OC)cc([N+](=O)[O-])c2n1 | - | . | . | - | - | .
COC(=O)c1c(NC2=NS(=O)(=O)c3ccccc32)sc2c1CCC(C(C)(C)C)C2 (configuration not stated) | - | . | . | - | - | .
Cc1cc2oc(C(=O)N3CCN(Cc4ccccc4)CC3)c(C)c2cc1C | - | 26 | - | - | - | -
CC(C)Nc1nc(NC(C)C)nc(SCC(N)=O)n1 | - | - | - | - | - | -
COc1ccc2cc(C(c3nnnn3C(C)(C)C)N3CCc4ccccc4C3)c(=O)[nH]c2c1 (configuration not stated) | . | 33.6 | - | . | . | -
C[C@@H]1COC(=O)[C@@H](Cc2ccc(F)cc2)C/C=C\C[C@@H](CC(=O)N[C@H](CO)Cc2ccccc2)C(=O)N1 | - | - | . | - | - | .
CCc1ccccc1S(=O)(=O)Cc1ccc(C(=O)NCc2ccc3c(c2)OCO3)o1 | - | - | - | - | - | -
C#CCOCCOCCOCCNc1nc(N2CCN(C(=O)CCCCCCCCCCNC(=O)Cn3cc(C[C@@H](C)O)nn3)CC2)nc(N2CCN(C(=O)CCCCCCCCCCNC(=O)Cn3cc(C[C@@H](C)O)nn3)CC2)n1 | - | - | - | - | - | -
CCN(CC)C(=O)C[n+]1cccc(C(N)=O)c1 | - | - | - | - | - | -
CCOC(=O)c1c(C)[nH]c(N=Nc2ccc(C)cc2C)c1C | - | - | - | - | - | -
COc1ccc(Cl)c(OC)c1C(=O)NC(=O)Nc1c(F)cc(F)cc1F | . | - | - | . | . | -
COc1ccc(NC(=O)CCCN2C(=O)C(c3ccccc3)Oc3cccnc32)c(OC)c1 (configuration not stated) | - | - | - | - | - | -
CCN(c1ccccc1)S(=O)(=O)c1cc(C(=O)O)ccc1C | - | - | - | - | 53 | -
Cc1c(N2C(=O)/C(=C\c3ccc(N(C)C)cc3)N(C)C2=S)c(=O)n(-c2ccccc2)n1C | - | - | 15.7 | - | - | -
CCN(CC)c1ccc(/C=N/NC(=S)NCc2ccco2)cc1 | - | 29 | - | - | - | -
CC[C@H](C)/C=C(C)/C=C/C(=O)Cc1cc(O)c(C)c(O)c1C=O | - | 32.1 | - | - | - | -
Cc1sc(C(=O)Nc2ccc3ccccc3c2)cc1CC(=O)O | - | - | - | - | - | -
Oc1ccc(N2CCN(C(c3cccs3)c3nnnn3CCc3ccccc3)CC2)cc1 (configuration not stated) | - | 30 | - | - | - | -
CCN1CCn2c3c(c4cccc(C)c42)CCCC31 (configuration not stated) | - | - | - | - | - | -
O=[N+]([O-])c1ccc(N/N=C\c2cccn2-c2ccccc2)nc1 | - | 29.5 | - | - | - | -
O=c1ccc2ccc(Oc3ccc([N+](=O)[O-])cc3Cl)cc2o1 | - | 30 | - | - | - | -
O=C(CSc1nnc(-c2ccccc2)n1-c1ccccc1)c1ccc[nH]1 | - | - | - | - | - | -
C=CCC(CC=C)(NC(=O)c1ccccc1C)c1ccccc1 | - | - | - | - | 25 | -
Cc1cc2cc(C(c3nnnn3Cc3ccco3)N3CCc4ccccc4C3)c(=O)[nH]c2cc1C (configuration not stated) | - | - | 15.3 | - | - | -
CCOC(=O)c1c2c(n(Cc3ccccc3)c1C)C(=O)C(=O)c1ccccc1-2 | 52 | . | . | 79 | 30 | .
CC(/C=C1\SC(=S)N(CCC(=O)Nc2ccc(O)cc2)C1=O)=C\c1ccccc1 | - | - | 15 | - | - | -
CCOC(=O)c1sc2nc3c(SCCC#N)cc(C(=O)c4cc(F)ccc4O)cn3c(=O)c2c1C | - | - | - | - | - | -
Cc1nnc(NC(=O)C23CC4CC(C)(CC(C)(C4)C2)C3)s1 | - | - | - | - | 26 | -
COc1cccc2cc(C(=O)C3=C(O)C(=O)N(CCN4CCOCC4)C3c3cccc(Cl)c3)oc12 (configuration not stated) | - | - | 22.8 | - | - | -

Assay outcomes from PubChem BioAssay.
